Measured values published in PubChem BioAssay AID624488 (Broad Institute, 2012).
Measured potencies and affinities stand elsewhere. Unmarked numbers belong to inactive results.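 How the source made its calls: active means compounds that lower cell ATP signal, with a fitted half-maximal concentration within a set limit; inconclusive means flat curve with moderate signal loss, or poor fit; inactive means the rest.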

assay: A375 melanoma cell cytotoxicity, dose response, counter-screen for MITF inhibitor project, CellTiter-Glo luminescence, dry powder, set 6 (AID 624488); settings: A375 viability, CellTiter-Glo ATP luminescence, 24 h; series mostly up to 35 µM; activity change, negative = cytotoxicity: at the top concentration

| Structure (SMILES) | activity change, negative = cytotoxicity [%] |
| --- | --- |
| O=C1C=C(NS(=O)(=O)c2ccccc2)C(=O)c2ccccc21 | -10.2 |
| O=C1C=C(NS(=O)(=O)c2cccs2)C(=O)c2ccccc21 | -6.47 |
| CNC1=CC(=O)c2ccccc2C1=O | -11.1 |
| NC1=C(NS(=O)(=O)c2ccc(Br)s2)C(=O)c2ccccc2C1=O | 2.01 |
| NC1=C(NS(=O)(=O)c2cccs2)C(=O)c2ccccc2C1=O | -7.64 |
| NC1=C(NS(=O)(=O)c2ccc(Br)cc2)C(=O)c2ccccc2C1=O | 0.71 |
| O=C1C=C(NS(=O)(=O)c2ccc(Br)cc2)C(=O)c2ccccc21 | -4.1 |
| O=C1C(NS(=O)(=O)c2ccccc2)=C(c2ccccc2)C(=O)c2ccccc21 | -12.8 |
